From PubChem
Many of the other results were omitted from the sample, so hits are more common in it than they were.
Pf Dd2 inh: blocks in vitro growth of P. falciparum Dd2 | P. falciparum Dd2 growth, SYBR Green, 72 h | Potency, µM (top dose mostly 28.9 µM), without a hit: at the top dose activity, negative = inhibition, actives largely listed as inhibitors | 120,000 compounds, 4.3% hits; active = well fitted inhibition curve with a large enough effect;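 note: plate controls were DMSO vehicle for no effect and reference drug for full effect; nearly all actives have a fitted effect of over 65% in size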
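Readout: SYBR Green fluorescence, 485 nm excitation, 535 nm emission, after ~16 h lysis at 37C. Before that, Dd2-infected red cells (2.5% hematocrit) grew 72 h with compound, 29 uM top final concentration.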
Active calls of the source: *; i = inactive; [ ] = dose if it differs, or a comment. Potency is the fitted concentration of half-maximal effect.

SMILES	Pf Dd2 inh
COc1ccccc1CCC(=O)Nc1cccn2nc(C(C)C)nc12	10µM*
Cc1cc(-c2cc3c(cn2)CN(Cc2ccc4[nH]ccc4c2)CCN3)ccn1	-19%[44.1 µM]
COc1cccc(CN2CCc3c(cc(C(=O)Nc4cccc(C)c4C)n3C)C2)c1	4.5µM*
O=C(Cc1c[nH]c2ccccc12)NCC(=O)N1CCCCCNC(=O)CC1c1ccccc1 (centres undefined)	-17%
O=C(NC1(C(F)(F)F)NC(=O)N(CCc2ccccc2)C1=O)c1ccc(Cl)cc1 (centres undefined)	i
COc1ccc(-c2nc3scc(CCNS(=O)(=O)c4ccc(Oc5ccccc5)cc4)n3n2)cc1	-16%
Cc1ccc2oc(C(=O)Nc3ccc(S(=O)(=O)N4CCCC(C)C4)cc3)cc(=O)c2c1 (centres undefined)	80%
CN1C(=O)C(c2ccccc2)CC12CCN(CCC(=O)O)CC2 (centres undefined)	10µM*
Cc1cccc(NC(=O)c2ccc3c(c2)N(C)C2CCCCCN2C3=O)c1 (centres undefined)	i
COC(=O)c1ccccc1NC(=O)Cn1cccc1-c1nc(-c2ccccc2)no1	21%
O=C(NCc1ccncc1)c1cn(C2CN(C(=O)C3CC3)C2)nn1	21%
CC1=C[C@@H](CNCc2ccccc2O)[C@H](C(C)C)C[C@H]1Cc1nc2c(C)cccc2[nH]1	-25%[44.1 µM]
CCC(=O)N1CCc2c(C(=O)NCc3cccc(F)c3)cccc21	i
CCOC(=O)CCNC(=O)N1CCc2c(nc3cc(-c4ccccc4)[nH]n3c2=O)C1	i
CCN(Cc1ccccc1)C(=O)CCC[C@H]1NC[C@@H]2CC1CN(Cc1ccccc1)C2	13µM*
CCCNC(=O)NC[C@@H]1C=C(C)[C@H](Cc2nc3ccc(OC)cc3[nH]2)C[C@H]1C(C)C	10µM*
CN(C)c1ccc(C(CNC(=O)c2ccc(C(C)(C)C)cc2)N2CCCC2)cc1 (centres undefined)	6.3µM*
CC1CCN(CC2CCCN(C(=O)c3cnccn3)CC2)CC1 (centres undefined)	1%
Oc1ccccc1CN1CCNc2cc(Nc3ccccc3)ncc2C1	5µM*
O=C(C1CC1)N1CC(Oc2ccccc2-c2nc(-c3cnccn3)no2)C1	7.9µM*
Cc1ccc(-n2ncc(C(=O)NCCCN3CCCCC3)c2C2CCN(C(=O)OC(C)(C)C)CC2)cc1	10µM*
CCOC(=O)c1ccc(NC(=O)C2CCCN(c3ccc(Sc4ccc(C)cc4)nn3)C2)cc1 (centres undefined)	5.6µM*
O=C1NC2(CCN(C(=O)c3ccccc3F)CC2)Oc2ccccc21	i
COc1cccc(C(=O)N2CCC(C(NC(=O)c3cccc(C)c3)C(=O)N3CCCC3)CC2)c1 (centres undefined)	i
CC(C)(C)CC(=O)Nc1nc2c(s1)C[C@@H]1[C@](C)(CO)[C@H](O)CC[C@@]1(C)[C@@H]2CC(=O)NCc1ccccc1	i
SMILES	Pf Dd2 inh
O=C1CCN(CC2CC2)CCCC(c2nc(-c3cccnc3)no2)CCN1 (centres undefined)	i
CC1=C[C@@H](CN2C(=O)c3ccccc3C2=O)[C@H](C(C)C)C[C@H]1Cc1nc2ccccc2[nH]1	-32%[44.1 µM]
Cc1ccc(CCNC(=O)c2cc3c(N4CCCC4)nc(C)cn3n2)cc1	-12%
Cc1nc2ccccc2n1CCc1nc2c3ccccc3nc(SCC(=O)Nc3ccc(Br)cc3F)n2n1	i
O=C(c1ccc(C(F)(F)F)cc1)N1CCC(N2CC3CC(C2)[C@H]2CCCC(=O)N2C3)CC1 (some centres undefined)	i
CCCNC(=O)N[C@@H]1CCC[C@@H](C(=O)NCc2ccc(OC)cc2)CC(=O)N(C)C1	-4%[44.1 µM]
CCC(=O)Nc1ccc(C2(C(=O)N3CCN(c4ccccc4)CC3)CCC2)cc1	-20%
Cc1cccc(C(=O)N2CCC(c3noc(CO)n3)C2)c1 (centres undefined)	1%
CN(Cc1nccs1)c1cc(C2CC(O)C2)ncn1 (centres undefined)	-4%
O=C(NC1CCc2nnc(C3CC3)n2CC1)c1ccc(Cn2cncn2)o1 (centres undefined)	i
COc1ccc(CN2CC3(Cc4ccccc4C(=O)N3)C2)cc1	-39%
COc1ccc(-c2n[nH]c3c2CC(=O)N(CC2CC2)C3)cc1OC	2%[44.1 µM]
COCCNC(=O)[C@@H]1C[C@@H](O)CN1C1CCN(C(=O)c2cc(F)ccc2F)CC1	-2%
COc1ccc(-c2noc([C@@H]3CCCN3C(=O)c3ccc(OC)c(F)c3)n2)cc1	i
COc1ccc(CN2C(=O)C3(CCOCC3)CC2c2nnnn2C(C)(C)C)cc1 (centres undefined)	37%
C=CCNC(=O)O[C@@H]1CC[C@]2(C)C(CC[C@@H](O)[C@H]2CC(=O)NCc2ccc3c(c2)OCO3)[C@]1(C)CO (some centres undefined)	-13%
Cc1ccc(C)c(N2CCN(C(=O)c3cc(C)nc4c3c(C)nn4-c3ccccc3)CC2)c1	8.9µM*
Cc1cc(CN2CCc3nc(C(C)C)nc(-c4ccc(Cl)cc4)c3CC2)no1	8.9µM*
Cc1ccc(C2NC(=O)N(CC(=O)Nc3ccccc3C(C)C)C3=C2C(=O)OC3)cc1 (centres undefined)	-12%
NC(=O)[C@@H](Cc1ccccc1)NC(=O)C1=C[C@@H](NC(=O)c2ccc(F)c(Cl)c2)[C@@H](O)[C@H](O)C1	-18%
Cc1ccc(CCNC(=O)C2CC(=O)N(CCc3ccccc3)C2)cc1 (centres undefined)	5%
CN(Cc1ccccc1)C(=O)C[C@@H]1CCNC[C@@H]1Cc1cc(CSc2ccccc2)on1	10µM*
O=C(Nc1cnc(-c2ccccc2)nc1)c1cccc(F)c1	i
O=C(c1cc2c(s1)CCCC2)N1CCC2(CC1)OCCCC2O (centres undefined)	3%
CN1CC(=O)N(c2ccc(Cl)cc2)Cc2c1ncnc2N1CCC(Cc2ccccc2)CC1	13µM*
SMILES	Pf Dd2 inh
Cc1nn(C)c(C)c1CN(Cc1ccnc2ccccc12)C1CC1	-7%
COc1cccc(Nc2cc3c(cn2)NCCN(Cc2ccccc2)C3)c1	i
COCc1ncc(C)n1CCNC(=O)c1ccc(C)[nH]c1=O	-13%
O=C(c1nc(-c2cccc(C(F)(F)F)c2)c2ccccn12)N1CCOCC1	-12%
COc1cc(C2c3c(-c4cc(C)ccc4O)n[nH]c3C(=O)N2Cc2cccnc2)cc(OC)c1OC (centres undefined)	-8%
COc1cccc(OCc2nc3ccccc3n2CCOc2ccccc2)c1	-1%
COc1cccc(S(=O)(=O)N2CCC3(CC2)CC(OCC2CC2)CCO3)c1 (centres undefined)	-2%
Cc1ccc(CNC(=O)CN2C(=O)NC3(CCOCC3)C2=O)cc1	27%
COc1cccc(N2C(=O)NC(=NC3CCCC3)C23CCCN(C(=O)c2ccc(C)cc2)C3)c1 (centres undefined)	20%
O=C1NCCOCCCN(C(=O)NCc2ccccc2)[C@H]2CCC[C@@H]12	-8%
COc1cccc(C(=O)N2CCC(N3CC4CC(C3)[C@H]3CCCC(=O)N3C4)CC2)c1 (some centres undefined)	-5%
CCOC(=O)N1CCN(C2CCCN(Cc3cc(C)ccc3-n3cccn3)C2)CC1 (centres undefined)	10µM*
Cc1cc(C(=O)N2C[C@@H](CN3CCOCC3)[C@@H](CO)C2)cs1	11%
